CYP2C9 inh: blockers of cytochrome P450 2C9 activity – biochemical, luminescence, ADME assay, primary screen | P11712 | CYP2C9 Supersomes, luciferin-H conversion | inhibition, % at 5 µM | 96,000 compounds, 20% hits | AID 777, 2007;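 active means blocking of liver enzyme CYP2C9 beyond about 50% at 5 µM, limit read from the data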
Target sequence (P11712 whole entry, looked up): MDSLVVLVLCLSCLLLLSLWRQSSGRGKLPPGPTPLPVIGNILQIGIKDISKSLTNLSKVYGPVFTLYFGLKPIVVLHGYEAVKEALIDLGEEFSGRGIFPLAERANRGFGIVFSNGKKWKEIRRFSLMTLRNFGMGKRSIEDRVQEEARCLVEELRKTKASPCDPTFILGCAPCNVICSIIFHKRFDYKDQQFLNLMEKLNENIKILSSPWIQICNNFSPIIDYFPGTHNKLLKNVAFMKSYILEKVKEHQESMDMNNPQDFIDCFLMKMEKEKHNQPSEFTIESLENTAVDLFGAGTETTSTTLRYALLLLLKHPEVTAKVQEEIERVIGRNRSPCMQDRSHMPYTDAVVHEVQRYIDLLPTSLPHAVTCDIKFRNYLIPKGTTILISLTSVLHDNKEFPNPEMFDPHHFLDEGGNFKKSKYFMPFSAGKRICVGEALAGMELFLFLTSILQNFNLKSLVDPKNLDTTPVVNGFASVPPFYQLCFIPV
cytoskel mod: modifiers of F-actin cytoskeleton organization, primary screen, imaging, HUVEC, phalloidin staining, high-content imaging; inhibition, % at 2 µM; HUVEC TNFa F-actin phalloidin imaging; 91,000 compounds, 0.18% hits; AID 836, 2007;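 active means inhibition above the batch mean plus 3 SD and confirmed as a hit by visual image inspection, cut at about 30% in these data, passing the limit was not always enough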
E-sel TNF inh: E-selectin induction blockers in HUVEC – imaging, immunofluorescence, high content, primary screen | HUVEC TNFa-induced E-selectin immunofluorescence | inhibition, % at 2 µM | 120,000 compounds, 0.71% hits;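 active means inhibition above the batch mean plus 3 SD, and confirmed as a hit on visual image review, cut at about 43% in these data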
CYP2C9 activ: human CYP2C9 activators, primary screen, biochemical, luminescence; Cytochrome P450 2C9 (Homo sapiens), P11712; recombinant CYP2C9, luciferin-H conversion; active compounds read high; factor 1 = untreated enzyme, 0 = blocked; activation factor at 5 µM; 96,000 compounds, 1.4% hits;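 active means activation factor of 2 or more for CYP2C9 at a 5 µM dose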
CYP2C19 inh: blockers of cytochrome P450 2C19 activity – biochemical, luminescence, ADME assay, primary screen; P33261; CYP2C19 Supersomes, luciferin-H EGE luminescence, 30 min; inhibition, % at 5 µM; 96,000 compounds, 21% hits; AID 778, 2007;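 active means CYP2C19 inhibition above a set limit at 5 µM in the primary screen, cut at about 50% in these data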
CYP2C19 activ: human CYP2C19 activators, primary screen, biochemical, luminescence | Cytochrome P450 2C19 (Homo sapiens), P33261 | recombinant CYP2C19, luciferin-H EGE luminescence; active compounds read high; 0 = fully inhibited enzyme, 1 = untreated enzyme | activation factor at 5 µM | 96,000 tested, under 10 active | AID 1025, 2008;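 active means activation factor of at least 2 at 5 µM in the primary screen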
Of the large screens only hits and unclear results are named; the others gave an inactive call. The list is not random: actives were taken first. Their share in the collection is about 22%.

Cc1nn(C2CCOC(C)(C)C2)c2c1C(c1ccc3c(c1)OCO3)SCC(=O)N2 (stereo unspecified)	none (no result: E-sel TNF inh)
COCCOC(=O)c1c(C)oc2ccc(OC(=O)N(C)C)cc12	CYP2C19 inh 63 (no result: E-sel TNF inh)
CSc1ccccc1C(=O)C1CCCN(Cc2cccc(C)n2)C1 (stereo unspecified)	none (no result: CYP2C9 inh, cytoskel mod, CYP2C9 activ, CYP2C19 inh, CYP2C19 activ)
COc1ccc(CCNC(=O)c2c(N)n(CCN3CCOCC3)c3nc4ccccc4nc23)cc1	CYP2C9 inh 50
COc1ccc(C2SCC(=O)Nc3c2c(C)nn3C2CCOC(C)(C)C2)cc1 (stereo unspecified)	none (no result: E-sel TNF inh)
CCCCn1c(O)c(C(C)=NCCN2CCOCC2)c(=O)[nH]c1=O	none
CN1C(=O)N(C)C(=O)C(CCc2ccncc2)(Cc2ccc3c(c2)OCO3)C1=O	CYP2C9 inh 74, CYP2C19 inh 99
CC1C(c2cccs2)=[N+]([O-])C(C)(C(=O)c2ccc(F)cc2)N1O (stereo unspecified)	none (no result: CYP2C9 inh, CYP2C9 activ, CYP2C19 inh, CYP2C19 activ)
CCCCn1c(O)c(C(CC)=NCCN2CCOCC2)c(=O)[nH]c1=O	CYP2C9 inh 64
CCC(CC)N1CCN(C(=O)Cc2ccccc2)CC1	none (no result: CYP2C9 inh, CYP2C9 activ, CYP2C19 inh, CYP2C19 activ)
O=c1cccc2n1CC1CC2CN(Cc2c(Cl)cccc2Cl)C1 (stereo unspecified)	CYP2C9 inh 70, CYP2C19 inh 97 (no result: cytoskel mod)
CCCCn1c(O)c(C(C)=NCc2ccc(F)cc2)c(=O)[nH]c1=O	none (no result: E-sel TNF inh)
CCCCn1c(O)c(C(CC)=NCCc2ccccc2)c(=O)[nH]c1=O	CYP2C9 inh 78
CCOC(=O)c1c(C)n(Cc2ccco2)c2ccc(O)cc12	CYP2C19 inh 56
O=C(/C=C/c1ccccc1)NCCc1cnc[nH]1	none (no result: CYP2C9 inh, cytoskel mod, CYP2C9 activ, CYP2C19 inh, CYP2C19 activ)
Cc1nn(-c2ccccc2)c2c1C(c1ccc3c(c1)OCO3)SCC(=O)N2 (stereo unspecified)	CYP2C9 inh 90, CYP2C19 inh 90
Nc1c(C(=O)NCCc2ccccc2)c2nc3ccccc3nc2n1CCN1CCOCC1	CYP2C9 inh 97, CYP2C19 inh 67
CCC(C)N=Cc1c(O)n(-c2ccccc2)c(=O)[nH]c1=O (stereo unspecified)	none
CCCCn1c(O)c(C(CC)=NCc2ccc(F)cc2)c(=O)[nH]c1=O	CYP2C9 inh 71
CC(C)CCNC(=O)c1c(N)n(CC2CCCO2)c2nc3ccccc3nc12 (stereo unspecified)	CYP2C9 inh 95, CYP2C19 inh 61
COC(=O)c1c(C)n(Cc2ccc3c(c2)OCO3)c2ccc(O)cc12	CYP2C9 inh 79, CYP2C19 inh 82
Cc1ccc(CN2CC3CC(C2)c2cccc(=O)n2C3)cc1 (stereo unspecified)	none (no result: E-sel TNF inh)
Cn1c(=O)cc(SCC(=O)N2CCC3(CC2)OCCO3)c2ccccc21	CYP2C9 activ 2.1 (no result: E-sel TNF inh)
CCOC(=O)CN1C(=O)C2(C(C#N)=C(N)Oc3ccccc32)C(C(=O)OC)=C1C (stereo unspecified)	none
CCOC(=O)c1c(C)n(COCCO)c2ccc(O)cc12	none
COc1cc(C2SCC(=O)Nc3c2c(C)nn3-c2ccccc2)cc(OC)c1OC (stereo unspecified)	CYP2C9 inh 69, CYP2C19 inh 79 (no result: E-sel TNF inh)
O=S1(=O)CCN(CCc2c[nH]c3ccccc23)CC1	E-sel TNF inh 100 (no result: CYP2C9 inh, cytoskel mod, CYP2C9 activ, CYP2C19 inh, CYP2C19 activ)
O=C(CN1CCOCC1)NCC(=O)Nc1ccc(Br)cc1C(=O)c1ccccc1	none
Cn1cc(CCC(=O)N2CCC3(CC2)OCCO3)c2ccccc21	CYP2C19 inh 98 (no result: E-sel TNF inh)
CC(C)N1CCN(Cc2ccccc2C(F)(F)F)CC1CCO (stereo unspecified)	none (no result: CYP2C9 inh, cytoskel mod, CYP2C9 activ, CYP2C19 inh, CYP2C19 activ)
CC(C)CCNC(=O)c1cc(C(=O)c2cc(Br)ccc2O)cn(CCC(C)C)c1=O	none (no result: CYP2C9 inh, cytoskel mod, CYP2C9 activ, CYP2C19 inh, CYP2C19 activ)
Cc1ccc(C(=O)C2(C)N(O)C(C)C(c3cccs3)=[N+]2[O-])cc1 (stereo unspecified)	CYP2C9 inh 56
Cn1c2ccccc2c2c(C(=O)N3CCC4(CC3)OCCO4)cn(C3CCCC3)c(=O)c21	CYP2C9 inh 72
O=C1NC(=O)C(CCc2ccncc2)(Cc2ccc3c(c2)OCO3)C(=O)N1CCc1ccccc1 (stereo unspecified)	CYP2C9 inh 90, CYP2C19 inh 99 (no result: cytoskel mod)

Source: PubChem BioAssay (several laboratories)
